About 83,000 compounds went through this panel and 20% of them were active in at least one assay; those are over-represented in the sample as a whole.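 Cells were grown in 96-well plates and exposed to the test compound at a single concentration for 48 hours; results are reported as percent growth, with values below 10 considered active.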 Active and inactive are the calls of the source.
Tested on: NCI-H522 lung
Experiment: NCI-60 one-dose screen, 48 h (100 = growth as untreated, 0 = no growth, -100 = all killed)
Settings: 10 µM unless noted

Structure (SMILES)	growth
CCO/C=N/C1=C(C#N)C(c2ccc(F)cc2)c2sc3c(F)cccc3c2O1 (stereo unspecified)	-22% (active)
COc1cc2nc3sc(C(=O)Nc4ccc(C(=O)OC(C)C)cc4)c(C(=O)Nc4ccc(Cl)cc4C)n3c(=O)c2cc1OC	98.7% (inactive)
O=C(c1c[nH]c2ccccc12)c1n[nH]c(=S)n1-c1cccc(Br)c1	80% (inactive)
O=c1cc(-c2ccccc2)[nH]c2ncc(-c3ccc(F)cc3)n12	36% (inactive)
Clc1c(Cl)[n+](Cc2ccc3ccccc3c2)cn1Cc1ccc2ccccc2c1	-52.5% (active)
COc1ccc(/C=C/C(=O)c2cc(OC)c(OC)c(OC)c2)cc1OCC(=O)Nc1nc2ccc(OC(F)(F)F)cc2s1	-35.5% (active)
COc1cccc(Nc2ncnc3cc(NC(=O)CCl)ccc23)c1	-77.4% (active)
COc1cc(/C=C/C(=O)c2ccc(-n3cc(CN4CCN(c5cc6c(cc5F)c(=O)c(C(=O)O)cn6C5CC5)CC4)nn3)cc2)ccc1O	83.9% (inactive)
C=C(C)[C@@H]1CCC[C@]2(C(=O)O)CC[C@]3(C)[C@@H](CC[C@@H]4[C@@]5(C)C/C(=C/c6ccncc6)C(=O)C(C)(C)[C@@H]5CC[C@]43C)[C@@H]12	16.6% (inactive)
O=C(N/N=C\c1cccc([N+](=O)[O-])c1)N/N=C/c1cccc([N+](=O)[O-])c1	98.9% (inactive)
O=C(Cn1nnc2ccccc21)N/N=C/c1c[nH]c2ccccc12	18.1% (inactive)
Cn1cc(-c2csc(-c3c[nH]c4ccc(F)cc34)n2)c2ccnc(Cl)c21	79.4% (inactive)
CCNC(=O)Oc1ccc(/C(=C(/CC)Cc2ccccc2)c2ccc(OCCN3CCCC3)cc2)cc1	100% (inactive)
CC(=O)c1sc2sc(C(C)=O)c(C)c2c1C	76.6% (inactive)
CN1C(=O)/C(=C/c2ccc(C(=O)Nc3ncc(Cc4cccc(Cl)c4)s3)cc2)SC1=S	57.5% (inactive)
COc1ccc(C2=CC(c3cc(OC)c(OC)c(OC)c3)n3ncnc3N2)cc1 (stereo unspecified)	-13.3% (active)

Structure (SMILES)	growth
Cc1ccc(Cl)cc1NC(=O)c1sc2nc3c(cc2c1N)C(=O)CCC3	22.9% (inactive)
COc1ccc(/C=C/C(c2cc(OC)c(OC)c(OC)c2)n2cncn2)cc1 (stereo unspecified)	28.4% (inactive)
Cc1ncc(C(=O)Nc2ccc(CN3CCN(C)CC3)c(C(F)(F)F)c2)cc1C#Cc1cnc(N)c2ncccc12	26.2% (inactive)
Cc1ccc(C(=O)c2ccc(CC(=O)NN3C(=O)c4ccccc4C3=O)n2C)cc1	88.1% (inactive)
CN(C)CCCC1(c2ccc(F)cc2)OCc2cc(-c3ccc4cc[nH]c4c3)ccc21 (stereo unspecified)	61.5% (inactive)
O=C(/C=C/c1cccc(Cl)c1Cl)Nc1ncc(Cc2ccccc2Cl)s1	17.5% (inactive)
O=C(Nc1ccc(Cl)cc1)Oc1c(Cl)c(Cl)c(Cl)c(Cl)c1Cl	83.2% (inactive)
CCCCNC(=O)c1cc([N+](=O)[O-])cc(C2CCCCC2)c1O	25.4% (inactive)
O=C1NC(=O)/C(=C/c2c(-c3ccccc3)nc3sc(COc4ccccc4)nn23)S1	83.6% (inactive)
COc1ccc2c(c1)c(/C(O)=C1\COC(=O)C1=O)cn2Cc1ccc(F)cc1	73.9% (inactive)
CCN(CC)CCN1C(=O)c2cccc3c(/C=C/CN4C(=O)c5cccc6cccc(c56)C4=O)ccc(c23)C1=O	97.9% (inactive)
O=C(CCCCCCN1CC(=O)N2[C@H](c3ccc(Br)cc3)c3[nH]c4ccccc4c3C[C@@H]2C1=O)NO	26.9% (inactive)
NNCCc1ccc(NC(=O)CCCc2ccc(C(=O)Nc3ccccc3N)cc2)cc1	13.1% (inactive)
Cc1cccc[n+]1C1c2ccccc2-c2ccccc21	57.9% (inactive)
CN(C)S(=O)(=O)Oc1ccc(-c2sc3cc(OS(=O)(=O)N(C)C)ccc3c2C(=O)c2ccc(OCCN3CCCCC3)cc2)cc1	39.6% (inactive)

Reference: PubChem BioAssay (NCI)
